Records with an inconclusive call do not appear. Calls of active or inactive are those of the source. Calls follow the shape of the dose curve; as a rule, active = well fitted cell-killing curve with a large enough effect; inconclusive = small, poorly fitted or top-dose-only effect; inactive = flat fitted curve, though single readings scatter.
How the values were obtained:
[1] = Cell Viability - LYMP2-025 (AID 976);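 also: series mostly up to about 92 µM; cells exposed to compound for 24 h at 37 °C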
In short: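 Seed 2500 LYMP2-025 cells/well; 5 hr at 37 C; add compound; 24 hr at 37 C; add CellTiter-Glo; 30 min RT; read luminescence. AC50 from Hill-modelled concentration-response.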

[2] = Cell Viability - LYMP2-002 (AID 977);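 also: series mostly up to about 92 µM; compound exposure lasted 24 h at 37 °C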
In short: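 Cytotoxicity is scored as concentration-dependent loss of cellular ATP in a human lymphoblastoid line after 24 hr compound treatment at 37 C. AC50 is obtained by modelling concentration-response data with the Hill equation.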

[3] = Cell Viability - LYMP2-006 (AID 978); also: series mostly up to about 92 µM; nearly all actives have a fitted effect of over 60% in size
In short: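 In this cytotoxicity screen, the human lymphoblastoid line grew in complete medium with test compounds for 24 hr at 37 C. Cellular ATP served as the viability signal.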

[4] = Cell Viability - LYMP2-007 (AID 979);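 also: cells exposed to compound for 24 h before reading; nearly all actives have a fitted effect of over 60% in size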
In short: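 Luminescent ATP signal (CellTiter-Glo) serves as the viability read-out after 24 hr compound treatment of lymphoblastoid cells in complete medium at 37 C. Concentration-response data were fitted to the Hill equation to give AC50 values.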

[5] = Cell Viability - LYMP2-008 (AID 980);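 also: cells exposed to compound for 24 h at 37 °C; nearly all actives have a fitted effect of over 60% in size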
In short: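 qHTS, human lymphoblastoid line, 2500 cells/well; 5 hr preincubation, 24 hr compound, 37 C. CellTiter-Glo ATP luminescence. AC50 via Hill equation. Tetraoctylammonium bromide positive control.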

[6] = Cell Viability - LYMP2-010 (AID 981); also: nearly all actives have a fitted effect of over 55% in size
In short: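 Luminescent ATP signal (CellTiter-Glo) served as the viability read-out. Cells of the human lymphoblastoid line were treated with compound over a concentration range for 24 hours at 37 C, and AC50 values came from Hill-equation modeling.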

[7] = Cell Viability - LYMP2-012 (AID 982);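 also: cellular ATP by luciferase luminescence where a drop means cytotoxicity; cells exposed to compound for one day before reading; nearly all actives have a fitted effect of over 55% in size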
[8] = Cell Viability - LYMP2-014 (AID 983);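 also: series mostly up to about 92 µM; cells exposed to compound for 24 h at 37 °C; nearly all actives have a fitted effect of over 50% in size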
In short: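 Luminescent ATP signal (CellTiter-Glo, 30 min at room temperature) serves as the viability read-out after 24 hr compound exposure at 37 C. Cells were seeded at 2500 per well and settled 5 hr beforehand.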

[9] = Cell Viability - LYMP2-016 (AID 984); also: nearly all actives have a fitted effect of over 55% in size
In short: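 Concentration-dependent ATP depletion measured in LYMP2-016 lymphoblastoid cells, 24 h, 37 C; luciferase-based luminescent detection; Hill-equation AC50.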

[10] = Cell Viability - LYMP2-018 (AID 985); also: nearly all actives have a fitted effect of over 50% in size
In short: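 Luminescent ATP signal (CellTiter-Glo, read after 30 min at room temperature) reports viable cells after 24 hr compound treatment at 37 C. Concentration-response data were fitted to the standard Hill equation for AC50.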

Measured: Potency

Cc1ccccc1Br
inactive: all assays above

Cc1ccccc1C(N)=O
inactive: all assays above

c1ccsc1
inactive: all assays above

COC(=O)CCC(=O)OC
inactive: all assays above

O=[N+]([O-])c1ccc(Cl)cc1Cl
inactive: all assays above

CCC(C)(C)OC
inactive: all assays above

Cc1c(C(=O)O)cccc1[N+](=O)[O-]
inactive: all assays above

O=C(O)/C=C/C(=O)O
inactive: all assays above

Cc1ccccc1C#N
inactive: all assays above

CC(=O)c1cc(C)oc1C
inactive: all assays above

Cc1ccc(S(=O)(=O)NC2CCCCC2)cc1
inactive: all assays above

COc1ccc(N)c(C)c1
inactive: all assays above

CC(=O)Nc1ccccc1C
inactive: all assays above

CCCOCC(C)OCC(C)O (stereo unspecified)
inactive: all assays above

N#Cc1ccccc1
inactive: all assays above

Cc1cccc(C(=O)O)c1[N+](=O)[O-]
inactive: all assays above

CC(C)CCOC(=O)/C=C/c1ccccc1
inactive: all assays above

Cc1cccc(C(=O)O)c1
inactive: all assays above

C=CCCCCCC
inactive: all assays above

CC(=O)CCc1ccccc1
inactive: all assays above

CCCCCCCN
inactive: all assays above

CC=O
inactive: all assays above

CC=C(Cl)Cl
inactive: all assays above

Nc1ccccc1[N+](=O)[O-]
inactive: all assays above

O=C(O)CCSSCCC(=O)O
inactive: all assays above

CCCCCCCCC
inactive: all assays above

CCOC(=O)OCC
inactive: all assays above

NC(=O)c1cccc([N+](=O)[O-])c1
inactive: all assays above

CC(=O)c1cccc([N+](=O)[O-])c1
inactive: all assays above

Nc1cccc(O)c1
inactive: all assays above

CC(C)N=C=NC(C)C
inactive: all assays above

C=CCOC(=O)COCCC(C)C
inactive: all assays above

O=C(Cl)c1c(Cl)cccc1Cl
inactive: all assays above

O=C(O)CN(CC(=O)O)CC(=O)O
inactive: all assays above

CC#N
inactive: all assays above

O=C(O)c1ccccc1C(=O)O
inactive: all assays above

C=Cc1ccccc1C=C
inactive: all assays above

O=C(O)c1ccccc1Cl
inactive: all assays above

Nc1cccc(S(=O)(=O)O)c1
inactive: all assays above

CNC(=O)c1ccccc1
inactive: all assays above

CN(C)CCCNCCCN
not listed: [6] | [7]
inactive: all other assays above

CCCC(C)CO (stereo unspecified)
inactive: all assays above

CC(C)(C)c1ccc(OCC2CO2)cc1 (stereo unspecified)
inactive: all assays above

O=[N+]([O-])c1cccc(C(F)(F)F)c1
inactive: all assays above

OC1CCCC1
inactive: all assays above

C1CCC2OC2C1 (stereo unspecified)
inactive: all assays above

CCC=O
inactive: all assays above

CCCCN(CCO)CCCC
inactive: all assays above

C[C@@H]1O[C@@H](O[C@@H]2[C@@H](O)[C@H](OCCc3ccc(O)c(O)c3)O[C@H](CO[C@@H]3O[C@H](CO)[C@@H](O)[C@H](O)[C@H]3O)[C@H]2OC(=O)/C=C/c2ccc(O)c(O)c2)[C@H](O)[C@H](O)[C@H]1O
not listed: [6]
inactive: all other assays above

Nc1cc(Cl)c([N+](=O)[O-])cc1O
inactive: all assays above

Nc1cc([N+](=O)[O-])ccc1C(=O)O
inactive: all assays above

NS(=O)(=O)O
inactive: all assays above

Cc1ccc2oc(=O)ccc2c1
not listed: [6]
inactive: all other assays above

Nc1cccc2c(=O)[nH][nH]c(=O)c12
inactive: all assays above

CCOc1ccccc1N
inactive: all assays above

Cc1ccc(Br)cc1
inactive: all assays above

CO[Si](CCCNCCC[Si](OC)(OC)OC)(OC)OC
inactive: all assays above

FC(F)(F)c1ccccc1Cl
inactive: all assays above

CCC(C)(C)C(=O)O
inactive: all assays above

NC(=O)CCCCC(N)=O
inactive: all assays above

O=[N+]([O-])c1c(Cl)cc(Cl)cc1Cl
inactive: all assays above

Cc1cccc2cccnc12
inactive: all assays above

CC1(N)CCC(C(C)(C)N)CC1 (stereo unspecified)
inactive: all assays above

NC(=O)/N=N/C(N)=O
not listed: [6]
inactive: all other assays above

Oc1c(Cl)ccc(Cl)c1Cl
not listed: [6]
inactive: all other assays above

Cc1cccc2sc(N)nc12
not listed: [7]
inactive: all other assays above

C1COC1
inactive: all assays above

CCCCCCCCCCCCC1CO1 (stereo unspecified)
inactive: all assays above

CCCCCCCCN
inactive: all assays above

Cc1ccc(N(C)C)cc1
inactive: all assays above

ClC/C=C/CCl
not listed: [7] | [9]
inactive: all other assays above

CC(C)c1ccccc1
inactive: all assays above

C[C@@H]1CC2(OC[C@]3(C)O[C@H]23)O[C@H]2C[C@@]3(C)[C@@H]4CC[C@H]5C(C)(C)C(O[C@@H]6OC[C@@H](O)[C@H](O)[C@H]6O)CC[C@@]56C[C@@]46CC[C@]3(C)[C@@H]12 (stereo partly specified)
not listed: [6]
inactive: all other assays above

Cc1cccc(C)c1O
inactive: all assays above

Oc1cccc(Nc2ccccc2)c1
not listed: [6]
inactive: all other assays above

Cc1cccc(Br)c1
inactive: all assays above

O=C(O[C@@H](C(=O)O)[C@@H](OC(=O)c1ccccc1)C(=O)O)c1ccccc1
not listed: [5]
inactive: all other assays above

O=C(Cl)c1cccc([N+](=O)[O-])c1
not listed: [5]
inactive: all other assays above

c1ccc2n[nH]nc2c1
not listed: [4] | [10]
inactive: all other assays above

Cc1ccc(C)o1
not listed: [5]
inactive: all other assays above

Cc1ccc(C)c(N)c1
not listed: [5]
inactive: all other assays above

O=[N+]([O-])c1ccc(NCCO)c(OCCO)c1
not listed: [5]
inactive: all other assays above

c1ccc(Nc2ccccc2)cc1
not listed: [5]
inactive: all other assays above

C1CCCC1
not listed: [5]
inactive: all other assays above

CC/C=C1/OC(=O)c2ccccc21
not listed: [5]
inactive: all other assays above

CN(C)c1cccc(O)c1
not listed: [5]
inactive: all other assays above

C=C(C)C(=O)OCC(C)O (stereo unspecified)
not listed: [5]
inactive: all other assays above

Cc1cccc2ccccc12
not listed: [5]
inactive: all other assays above

COCCOC(=O)c1ccccc1C(=O)OCCOC
not listed: [5]
inactive: all other assays above

C/C=C1\CC2C=CC1C2 (stereo unspecified)
not listed: [5]
inactive: all other assays above

Nc1nc(-c2ccccc2)cs1
not listed: [5]
inactive: all other assays above

C=C(C)C(=O)OC
not listed: [5]
inactive: all other assays above

Cc1cc(C)cc([N+](=O)[O-])c1
not listed: [5]
inactive: all other assays above

Fc1ccccc1
not listed: [5]
inactive: all other assays above

O=[N+]([O-])c1cccc(Cl)c1
not listed: [5]
inactive: all other assays above

NCCCCCCN
not listed: [5]
inactive: all other assays above

Cc1cccc(C)c1[N+](=O)[O-]
not listed: [5]
inactive: all other assays above

O=C1C=CCCC1
not listed: [5] | [6] | [8]
inactive: all other assays above

O=[N+]([O-])c1ccccc1CCO
not listed: [5] | [10]
inactive: all other assays above

NC=O
not listed: [5]
inactive: all other assays above

CCC(O)C(C)(C)C (stereo unspecified)
not listed: [5]
inactive: all other assays above

O=C(O)c1ccc(CO)o1
not listed: [6] | [7]
inactive: all other assays above

CCCCCCC=O
not listed: [5]
inactive: all other assays above

CCCCC(=O)N(C)C
not listed: [5]
inactive: all other assays above

COc1cccc(N)c1
not listed: [5] | [10]
inactive: all other assays above

CNc1ccc([N+](=O)[O-])cc1
not listed: [5]
inactive: all other assays above

C=Cc1ccc(C=C)cc1
not listed: [5] | [10]
inactive: all other assays above

CCOc1ccc(NC(C)=O)cc1N
not listed: [5]
inactive: all other assays above

Cc1cscn1
not listed: [4] | [10]
inactive: all other assays above

C1CCOC1
not listed: [5]
inactive: all other assays above

Clc1ccc(Cl)c(Cl)c1Cl
not listed: [5]
inactive: all other assays above

O=C(O)c1cc(Cl)cc(Cl)c1
not listed: [5]
inactive: all other assays above

CC(C)(C)OC=O
inactive: [1] | [2] | [3] | [4] | [5] | [9]

Cc1c(N)cccc1[N+](=O)[O-]
not listed: [4] | [10]
inactive: all other assays above

BrC(Br)C(Br)Br
not listed: [5]
inactive: all other assays above

Nc1cc(Cl)c(N)c(Cl)c1
not listed: [5] | [10]
inactive: all other assays above

From PubChem BioAssay (NCATS)
